# Measured values as given in PubChem BioAssay (EPA / NIEHS).
# Active and inactive are the calls of the source. The calls were made as follows: active = hit-call score of the fitted dose curve at least 0.9, where 1 is the maximum; inactive = score below 0.9.
# Test: ATG_BRE_CIS: Attagene CIS-FACTORIAL HepG2 Assay for human Bone Morphogenetic Protein (BMP) Response Element (BRE) (AID 2282933)
# Settings: HepG2 BMP response element reporter, Attagene transcription factor profiling; actives raise or lower the signal
# Method: ATG_CIS is a cell-based, multiplexed-readout assay that uses HepG2, a human liver cell line, with measurements taken at 24 hours after chemical dosing in a 24-well plate.ATG_BRE_CIS is one of 52 assay component(s) measured or calculated from the ATG_CIS assay. It is designed to make measurements of mRNA induction, a form of inducible reporter, as detected with fluorescence intensity signals by Reverse transcription polymerase chain reaction (RT-PCR) and Capillary electrophoresis technology.Data from the assay component ATG_BRE_CIS was analyzed into 1 assay endpoint. This assay endpoint, ATG_BRE_CIS, was analyzed with bidirectional fitting relative to DMSO as the negative control and baseline of activity. Using a type of inducible reporter, measures of mRNA for gain or loss-of-signal activity can be used to understand the reporter gene at the transcription factor-level as they relate to the gene SMAD1. Furthermore, this assay endpoint can be referred to as a primary readout, because this assay has produced multiple assay endpoints where this one serves a reporter gene function. To generalize the intended target to other relatable targets, this assay endpoint is annotated to the dna binding intended target family, where the subfamily is Smad protein.
# Human liver HepG2 cells are transiently transfected with multiple reporter transcription units (MRTUs) in 6-well plates using FuGene 6 reagent (Roche; 3 ml FuGene/1 mg DNA). The MRTU constructs are regulated by a cis-regulating element (promoter). […] A major difference between the CIS and TRANS system is that in CIS activities of endogenous TFs are measured, whereas the TRANS assay evaluates changes in activities of exogenous, chimeric NR-Gal4 proteins. […] At the end of 24 hour incubation, total RNA was isolated using TriZol reagent (Invitrogen). The isolated RNA is then reverse-transcribed using oligo(dT) primer and Mo-MLV reverse transcriptase (Invitrogen) with DNAse I (Ambion) treatment for 30 min. The one-tenth of the produced cDNA was amplified by PCR using Taq DNA polymerase (Invitrogen) and two reporter sequence-specific primers. The PCR products were fluorescently labeled by primer extension with 6-arboxyfluorescein (6-FAM) 5'-labeled reporter sequence-specific primer (2 min at 95 C, 20 s at 68 C and 10 min at 72 C) and these products were digested with 5U of HpaI (New England Biolabs) for 2h at 37 C. The fragments were purified using Qiaquick PCR columns (Qiagen), analyzed on an ABI 3130xL genetic analyzer (Applied Biosystems) with peak positions identified by using a set of X-rhodamine (ROX)-labeled MapMarker1000 molecular weight standards (BioVentures). The raw capillary electrophoresis data was processed using Attagraph software (Attagene).
SMILES,AC50,outcome
CN(C)c1ccc(C(=N)c2ccc(N(C)C)cc2)cc1,7.22 µM (active),–
CCc1ccc2c(c1)C(=O)c1ccccc1C2=O,–,inactive
C1=Cc2ccccc2C1,–,inactive
CCCCCCCCCCc1ccccc1,–,inactive
CC(C)c1ccc2cc(C(C)C)ccc2c1,–,inactive
CC/C=C\C/C=C\C/C=C\CCCCCCCC(=O)O,–,inactive
c1ccc2c(c1)ccc1cc3c(ccc4ccccc43)cc12,–,inactive
c1ccc(CNCc2ccccc2)cc1,–,inactive
CC(=O)Oc1ccc(C)cc1,–,inactive
O=C(O)c1cc(Cl)cc([N+](=O)[O-])c1Cl,–,inactive
O=C(O)Cc1c(Cl)ccc(Cl)c1Cl,–,inactive
CC(=O)Nc1ccc2c(c1)Cc1cc(NC(C)=O)ccc1-2,–,inactive
NC(=O)C1CO1 (stereo not given),–,inactive
COc1ccc(-c2coc3cc(O)ccc3c2=O)cc1,–,inactive
OC1CCCCCCCCCCC1,–,inactive
CO[Si](OC)(OC)c1ccccc1,–,inactive
O=C(O)CCCCCCCCCC(=O)O,–,inactive
CC(C)c1ccc2c(C(C)C)cc(C(C)C)c(S(=O)(=O)O)c2c1,–,inactive
CC(C)CCCC(C)CC=O (stereo not given),–,inactive
Clc1nc2ccccc2s1,–,inactive

SMILES,AC50,outcome
C=C(C)[C@@H]1CCC2=CCC[C@@H](C)[C@]2(C)C1,–,inactive
C=C(C)CCO,–,inactive
O=C1CCCN1CCO,–,inactive
C=C(C)c1cccc(C(C)(C)N=C=O)c1,–,inactive
CC(=O)NS(=O)(=O)c1ccc(N)cc1,–,inactive
CC(=O)OC1C2(C)CCC(C2)C1(C)C (stereo not given),–,inactive
O=C(O)c1cc2ccccc2nc1C(=O)O,–,inactive
C=C[Si](C)(C)O[Si](C)(C)C=C,–,inactive
CCC(C)C=O (stereo not given),–,inactive
CC1(C)S[C@@H]2[C@H](NC(=O)COc3ccccc3)C(=O)N2[C@H]1C(=O)O,–,inactive
CC(C)=CCC[C@H](C)CCO,–,inactive
Cc1cccc(N(C)C(=S)Oc2ccc3ccccc3c2)c1,–,inactive
CCCCCCCCCCCCCCCC(=O)OCC,–,inactive
[Cl][In]([Cl])[Cl],–,inactive
Cc1cccc(C(=O)O)c1,–,inactive
CCCCCCCCCCOS(=O)(=O)O,–,inactive
C[Si](C)O[Si](C)(C)O[Si](C)(C)O[Si](C)C,–,inactive
Cc1ccccc1C,–,inactive
O=C(Nc1cccc(C(F)(F)F)c1)c1cc(Br)cc(Br)c1O,1.08 µM (active),–
COC(=O)c1ccccc1OC,–,inactive
